Laboratory results: PubChem BioAssay (NCI)
About 79,000 compounds went through this panel and 15% of them were active in at least one assay; those are over-represented in the sample as a whole. Rule as the data show it: active = growth inhibition above about 70%; inactive = the rest.

How the values were obtained:
[1] = NCI Yeast Anticancer Drug Screen. Data for the rad50 strain (AID 155);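 also: 0% = growth of vehicle-only cultures of the same strain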; conditions: S. cerevisiae rad50 strain growth inhibition; at 50.0 µM; hits give high values
Outline: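 Compounds were tested on a yeast strain with an engineered DNA damage repair alteration; the reported value is growth inhibition normalised to vehicle treatment.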

[2] = NCI Yeast Anticancer Drug Screen. Data for the mec2-1 strain (AID 157); conditions: S. cerevisiae mec2-1 strain, at 50.0 µM, hits give high values
Outline: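 Readout is yeast growth inhibition, normalised to vehicle-treated controls, in the mec2-1 strain exposed to compound.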

[3] = NCI Yeast Anticancer Drug Screen. Data for the sgs1 mgt1 strain (AID 161);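 also: 0% = growth of cultures given vehicle only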; conditions: S. cerevisiae sgs1 mgt1 strain, at 50.0 µM, hits give high values
Outline: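 Percent growth inhibition was derived by comparing compound-exposed mutant yeast with vehicle-exposed cultures. The strain carries alterations in DNA damage repair.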

[4] = NCI Yeast Anticancer Drug Screen. Data for the cln2 rad14 strain (AID 165);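 also: 0% = growth equal to vehicle treated cultures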; conditions: S. cerevisiae cln2 rad14 strain, at 50.0 µM, hits give high values
Outline: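 Relative to vehicle controls, growth inhibition of compound-treated cln2 rad14 yeast was recorded.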

[5] = NCI Yeast Anticancer Drug Screen. Data for the bub3 strain (AID 167); conditions: S. cerevisiae bub3 mutant strain, at 50.0 µM, hits give high values
Outline: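 Growth of a checkpoint-deficient yeast mutant is measured after compound exposure. Values represent inhibition relative to vehicle.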

[6] = NCI Yeast Anticancer Drug Screen. Data for the mlh1 rad18 strain (AID 175); conditions: S. cerevisiae mlh1 rad18 strain growth inhibition; at 50.0 µM; hits give high values
Outline: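 Test agents were incubated with a yeast strain of defined genotype (DNA damage repair defect). Inhibition of growth was derived by comparison with vehicle-exposed cultures.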

Measured: growth inhibition

COc1ccccc1C(O)(c1ccccc1OC)C1(O)CCN(C)CC1
inactive: [1] -10.8% | [2] -10.9% | [3] -4.8% | [4] -4.45% | [5] -5.3% | [6] -10.4%

BrC1CCC(OCc2ccccc2)C(OCc2ccccc2)C1 (stereo not given)
inactive: [1] -10.8% | [2] 7.25% | [3] 13.8% | [4] 8.85% | [5] 10.7% | [6] -0.95%

N#C/C(=C/c1cccc(Oc2ccccc2)c1)c1ccccc1
inactive: [1] 11.7% | [2] -28.2% | [3] -0.55% | [4] -1.5% | [5] -23.1% | [6] -14.4%

CCCc1[nH]n(-c2ccccc2)c(=O)c1N=Nc1ccc(Cl)cc1
inactive: [1] -4.25% | [2] -6.65% | [3] -9.95% | [4] -5.1% | [5] -7.6% | [6] -0.8%

O=C(Nc1ccccc1C(=O)N/N=C/c1cccc(O)c1)c1ccccc1
inactive: [1] 9.5% | [2] 24.8% | [3] 12.9% | [4] -20% | [5] 34.5% | [6] 4.55%

O=Cc1ccc(N2CCCCC2)cc1
inactive: [1] 4.05% | [2] 7.95% | [3] -13.2% | [4] -24.2% | [5] -8.25% | [6] -4.45%

CC(=O)Nc1ccccc1/C=C\c1ccccn1
inactive: [1] -21.6% | [2] -9.85% | [3] -15.5% | [4] 1.25% | [5] -5.1% | [6] -11.7%

CC(=O)OC1COC(n2c(O)c(N=NC(N)=S)c3cc(Br)ccc32)C(OC(C)=O)C1OC(C)=O (stereo not given)
inactive: [1] 41.1% | [2] 8.2% | [3] 46.2% | [4] -34.2% | [5] 27.1% | [6] 31.1%

COc1cc(C2c3cc4c(cc3OC(NCCc3ccccc3)C2C)OCO4)cc(OC)c1OC (stereo not given)
inactive: [1] -15.8% | [2] -41.4% | [3] -0.3% | [4] -25.4% | [5] 0.6% | [6] 11.4%

COc1ccc2[nH]c3c(c2c1)-c1ncncc1CC3
inactive: [1] 37.4% | [2] -9.65% | [3] -3.7% | [4] 6.1% | [5] 40.4% | [6] 24.4%

O=C1C(=C(c2ccc([N+](=O)[O-])cc2)N2CCOCC2)C(=O)c2ccccc21
inactive: [1] 8.9% | [2] 0.4% | [3] 6.45% | [4] -30.9% | [5] 1.75% | [6] 10.3%

O=C(CCCCCC(=O)N1CC(CCl)c2ccc([N+](=O)[O-])cc21)N1CC(CCl)c2ccc([N+](=O)[O-])cc21 (stereo not given)
inactive: [1] -28.8% | [2] -39.8% | [3] -15.6% | [4] -4.5% | [5] -2.9% | [6] -55.4%

CN(Cc1ccccc1)C(=O)c1ccccc1C(=O)O
inactive: [1] -9.2% | [2] -2.85% | [3] -4.75% | [4] -15.9% | [5] -4.95% | [6] 13.2%

Cn1nnnc1CCO
inactive: [1] -9.45% | [2] 7.05% | [3] -13.4% | [4] -0.55% | [5] 2.9% | [6] -8.55%

Cn1c(=O)c2c(ncn2CCNCC(O)c2cc(C(C)(C)C)c(O)c(C(C)(C)C)c2)n(C)c1=O (stereo not given)
inactive: [1] 31.2% | [2] 6.35% | [3] 19% | [4] 16.8% | [5] -3.2% | [6] 11.2%

COc1ccc(/C=C2\Cc3ccccc3C2=O)cc1OC
inactive: [1] -0.05% | [2] -10.2% | [3] -9.85% | [4] 8.25% | [5] -25.4% | [6] -1.5%

COC(=O)c1cc(C(=O)OC)c(CC(=O)C(=O)Nc2ccc(Cl)c(C(F)(F)F)c2)nc1CC(=O)C(=O)Nc1ccc(Cl)c(C(F)(F)F)c1
inactive: [1] -25.2% | [2] -30.2% | [3] -30.9% | [4] 10.5% | [5] 12.2% | [6] -17.9%

CCSc1ncnc2nc[nH]c12
inactive: [1] 9% | [2] -8.8% | [3] 4.4% | [4] -18.4% | [5] -9.55% | [6] 8.4%

O=C1Oc2ccccc2C(=O)C1=S1CCCC1
inactive: [1] 6.9% | [2] 12.1% | [3] 9.3% | [4] 18.6% | [5] 9.05% | [6] 14.6%

C=C1c2ccccc2C=NN1c1ccccc1
inactive: [1] 19.4% | [2] 4.35% | [3] 13.2% | [4] 4.25% | [5] -8.75% | [6] 1%
